RPL19A TOR yeast: modulators of TOR pathway RPL19A-GFP in S. cerevisiae. S. cerevisiae RPL19A-GFP strain, flow cytometry, 3 h; hits give low values. percent response vs DMSO, % at 10 µM. 330,000 compounds, 0.3% hits. AID 2025;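 active = percent response vs DMSO below 50%; inconclusive = fewer than 70 events counted for the yeast strain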;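 note: median channel GFP fluorescence of the barcoded RPL19A-GFP strain; ratio of sample median GFP to plate DMSO average so 100% = DMSO; lower means less RPL19A-GFP as with rapamycin TOR inhibition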
LAP4-GFP MLPCN: alters LAP4-GFP fluorescence in TOR pathway yeast screen. S. cerevisiae LAP4-GFP multiplex, flow cytometry GFP, 3 h; median GFP as percent of DMSO wells. GFP response vs DMSO, % at 10 µM. 320,000 compounds, 0.34% hits. AID 2023;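 active = GFP response vs DMSO above a set limit, about the screen mean plus 3 SD, cut at about 150% in these data; inconclusive = under 70 cell events counted for the yeast strain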
DSG3 Ab inh: human desmoglein-3 autoantibody binding inhibition; DSG3-coupled beads, scFv-anti-DSG3-GFP binding, flow cytometry; hits give low values; binding (percent of control), % at 10 µM; 310,000 compounds, 0.48% hits; AID 588358;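 active = binding more than 3 SD below its plate's average and above zero; inconclusive = below that plate limit but binding exactly zero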;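 note: hits lower antibody fragment binding to DSG3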
CIT2-GFP yeast: yeast TOR pathway CIT2-GFP modulation. S. cerevisiae CIT2-GFP strain, flow cytometry, 3 h; 100 means same as DMSO wells. GFP response vs DMSO, % at 10 µM. 320,000 compounds, 0.065% hits. AID 2029;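 active = GFP response relative to DMSO above a set limit, near the screen mean plus 3 SD, cut at about 150% in these data; inconclusive = Fewer than 70 cells measured for a yeast strain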;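 note: ratio of well median GFP fluorescence to mean of DMSO wells on the plate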
AGP1 TOR yeast: alters AGP1-GFP fluorescence in TOR pathway yeast screen | GFP response vs DMSO, % at 10 µM | 320,000 compounds, 0.02% hits | AID 2066 | S. cerevisiae AGP1-GFP multiplex flow cytometry, 3 h; GFP as percent of DMSO wells;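 active = GFP response relative to DMSO above a set limit, near screen average plus 3 SD, cut at about 150% in these data; inconclusive = fewer than 70 cells counted for the yeast strain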;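 note: median GFP channel fluorescence of the gated AGP1 strain per well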
MEP2-GFP yeast: yeast TOR pathway MEP2-GFP modulation. 330,000 compounds, 0.51% hits. S. cerevisiae MEP2-GFP strain, flow cytometry GFP, 3 h; 100% = DMSO control level. GFP response vs DMSO, % at 10 µM;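 active = GFP response versus DMSO above a set limit, roughly screen mean plus 3 SD, cut at about 180% in these data; inconclusive = fewer than 70 cells counted for a yeast strain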;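 note: median GFP fluorescence of the barcode-gated MEP2-GFP cells per well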
The depositor's hits bear a star; ? = inconclusive; . = not tested or not shown; [ ] = remark or other dose. This is a sample that favours compounds with a hit; in the whole collection about 1.2% have one here.

SMILES	RPL19A TOR yeast	LAP4-GFP MLPCN	DSG3 Ab inh	CIT2-GFP yeast	AGP1 TOR yeast	MEP2-GFP yeast
COc1ccc(N2CCN(S(=O)(=O)c3cccc(C(F)(F)F)c3)CC2)cc1	100.7	84.6	-25.3*	102.5	93.4	92.5
CN1CCN(CCCCOc2ccccc2C=O)CC1	103.4	162.8*	102.7	79.7	92.6	104.2
CC(=O)c1ccc(N2CCN(CC(=O)Nc3ccc4c(c3)OCCO4)CC2)cc1	107.0	110.2	99.5	116.4	101.2	109.7
Cn1nnnc1N=N/C(=N/Nc1ccccc1)c1ccccc1	95.8	150.5*	100.6	86.5	98.4	94.9
Cn1cnnc1SCc1ccc(C(=O)n2ncc(C#N)c2N)cc1	23.4*[may fluoresce violet]	106.5	99.8	.	?	302.9*[may fluoresce violet]
N#CC1=C(N)C2=C(N3CCCCC3)CCCC2C1(C#N)C#N (configuration not stated)	98.5	110.2	111.4	99.4	93.1	115.1
Cc1ccc(C(=O)Nc2nc(-c3ccccn3)cs2)o1	96.8	133.5	89.8	97.9	103.2	100.5
Cc1cc(C)nc(/N=C(/NC(=O)c2ccccc2)Nc2ccccc2)n1	33.0*[may fluoresce violet]	100.8	87.9	?	.	444.1*[may fluoresce violet]
Cc1nn(-c2ccccc2)c2c1C(c1ccc(O)c(O)c1)N1C(=N2)C(Nc2ccccc2)=Nc2ccccc21 (configuration not stated)	88.9	104.5	95.2	82.0	22.2	110.7
CCc1ccc2nc(N3C(=O)C(O)=C(C(=O)c4ccco4)C3c3cccs3)sc2c1 (configuration not stated)	102.8	105.4	289.4	101.6	104.4	105.1
Cc1ccc(S(=O)(=O)Nc2ccc(C(=O)N3CCOCC3)cc2)cc1	64.1	91.3	84.8	?	25.9	192.0*[may fluoresce violet]
CC(C)(O)c1ccccc1CC[C@@H](SCC1(CC(=O)O)CC1)c1cccc(/C=C/c2ccc3ccc(Cl)cc3n2)c1	97.1	110.7	114.5	83.9	89.6	95.5
Cc1ccc(NC(=O)COc2ccc(/C=N/NC(=O)CSCc3ccccc3)cc2)cc1	93.5	91.3	80.7*	101.8	99.4	97.8
COc1ccc2[nH]cc(/C=C/c3cc[n+](C)cc3)c2c1	78.2	133.8	207.6	?	?	369.5*[may fluoresce violet]
O=C(O)c1ccccc1NS(=O)(=O)c1cccc(-n2sc3ccccc3c2=O)c1	100.8	96.8	46.2*	93.1	100.3	102.4
CCCS(=O)(=O)c1nc(S(=O)(=O)c2ccc(Cl)cc2)c(N2CCC(O)CC2)s1	95.6	95.8	99.3	98.6	97.1	95.9
O=C(Nc1nnc(C23CC4CC(CC(C4)C2)C3)s1)c1ccco1	106.8	95.2	71.2*	98.8	103.2	107.7
Cc1ccc(NC2=Nc3ccccc3N3C2=Nc2c(c(C)nn2-c2ccccc2)C3c2ccc(O)c(O)c2)cc1 (configuration not stated)	.	.	91.2*	.	.	.
CCc1cc2cc3c(cc2nc1SCC(=O)Nc1cc(C)on1)OCO3	100.7	92.6	87.5*	96.4	99.2	108.0
CCOC(=O)c1cc2ccc3ccccc3c2oc1=O	100.5	87.7	121.2	102.9	81.4	102.8
O=C(NCc1ccncc1)C12CC3CC(CC(Cl)(C3)C1)C2	90.8	145.4	110.8	83.5	96.1	224.8*
N#CCNC(=O)C1CC(=O)N(CCc2ccc(F)cc2)C1 (configuration not stated)	102.5	88.3	86.6	101.5	96.0	101.8
CCCn1c2ccccc2c2cnn(CC(=O)NCCCN3CCN(c4ccccc4)CC3)c(=O)c21	96.7	107.3	.	91.2	98.9	100.2
CC1CCCC(NC(=O)COC(=O)COc2ccc(C#N)cc2)C1C (configuration not stated)	99.7	96.1	113.8	102.4	101.4	106.2
COC(=O)[C@@H](NC(=O)N1CCN(C(=O)C2COc3ccccc3O2)CC1)C(C)C (some centres not stated)	19.4*[may fluoresce violet]	84.2	96.4	?	?	172.5
SMILES	RPL19A TOR yeast	LAP4-GFP MLPCN	DSG3 Ab inh	CIT2-GFP yeast	AGP1 TOR yeast	MEP2-GFP yeast
COc1ccc(CCC(=O)Nc2nccs2)cc1OC	47.5*[may fluoresce violet]	94.2	103.2	?	21.7	198.1*[may fluoresce violet]
COc1ccc(CN(C)C(=O)C23CC4CC(CC(C4)C2)C3)c(OC)c1	47.1*[may fluoresce violet]	?	109.8	?	?	?
CCc1ccc2c(c1)C1(NN=C(c3ccc(C)cc3)S1)C(=O)N2 (configuration not stated)	40.1*[may fluoresce violet]	84.4	95.1	?	15.3	92.4
COc1ccc2sc(-c3ccc(SC)cc3)c(-c3ccc(O)cc3)c2c1	96.2	108.0	100.7	91.3	98.2	98.8
CCCSc1nc(N)c(C#N)c(-c2ccc(C)cc2)c1C#N	91.3	91.0	.	101.3	93.7	92.6
CCC1CCCCN1C(=O)CSc1n[nH]c(N)n1 (configuration not stated)	99.9	91.4	97.2	109.0	97.3	95.6
CC1(C)NC(=O)N(CC(=O)OCc2cc(=O)n3cc(Br)ccc3n2)C1=O	100.3	109.1	103.3	104.0	104.1	109.2
O=C(CSCc1c(Cl)cccc1Cl)Nc1ccc2c(c1)OCCO2	97.6	94.6	99.0	87.5	94.5	100.2
COc1ccccc1C1CCN(Cc2c(C)[nH]c3ccccc23)CC1	110.0	152.4*	109.2	149.8	114.6	201.0*
CCNS(=O)(=O)c1ccc(CCC(=O)N2CCN(Cc3ccccc3)CC2)cc1	100.7	95.0	108.6	104.8	96.9	102.3
Cc1ccc(S(=O)(=O)N2CCOCC2)cc1C(=O)OCC(=O)NCCc1ccc(F)cc1	99.0	97.6	.	100.4	99.5	98.8
Cc1nc2ccccc2nc1OCC(=O)Nc1ccc2ccccc2c1	118.4	114.4	65.2*	109.9	113.9	116.2
CCOc1ccc(Cn2nnc(C(=O)Nc3cc(C)cc(C)c3)c2N)cc1	101.9	108.4	72.0*	97.0	103.9	104.7
O=C1[C@H](Cc2ccccc2)NCC=CC[C@H](c2ccc(Cl)cc2)N1Cc1ccccc1	.	.	111.0	.	.	.
S=c1[nH]nc(-c2ccccn2)n1/N=C/c1ccc(Cl)c(Cl)c1	95.2	96.3	95.7	91.5	104.7	94.4
CCc1ccc(OCC(=O)Nc2ccc(N3CCN(C(=O)c4ccccc4)CC3)cc2)cc1	98.8	85.9	94.8*	100.1	95.0	98.1
O=[N+]([O-])c1ccccc1C=CC=NN=Cc1ccccc1O	.	.	-3.9*	.	.	.
Cc1ccc(S(=O)(=O)O/N=C2\CCCc3ccccc32)cc1	101.2	102.2	105.9	111.2	105.1	102.1
O=C(/C=C/c1ccccc1)Nc1ncn[nH]1	91.6	163.0*	99.2	89.0	93.9	97.0
CCCn1c(=N)c(C(=O)NC2CCCC2)cc2c(=O)n3cccc(C)c3nc21	43.2*	94.0	110.6	97.5	95.4	345.2*
COc1ccc(Nc2nc(N)c([N+](=O)[O-])c(NCCO)n2)cc1	105.2	.	100.2	.	.	107.3

Source: PubChem
